Bioassay records as filed in PubChem BioAssay.
LYPLA1 counter: LYPLA1 inhibitors, primary screen, counter-screen for PME1 inhibitor project, biochemical, fluorescence polarization, FP-Rh probe ABPP; Acyl-protein thioesterase 1 (Homo sapiens), O75608; recombinant LYPLA1; inhibition, % at 5.9 µM; 320,000 tested, 0.16% active;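 active = inhibition above the mean of all tested compounds plus 3 SD, set per campaign, cut at about 14% in these data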;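 also: inhibitors block serine hydrolase probe labeling of LYPLA1 so polarization falls; 0% = enzyme with DMSO and 100% = wells lacking LYPLA1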
Target sequence (O75608 whole entry, looked up): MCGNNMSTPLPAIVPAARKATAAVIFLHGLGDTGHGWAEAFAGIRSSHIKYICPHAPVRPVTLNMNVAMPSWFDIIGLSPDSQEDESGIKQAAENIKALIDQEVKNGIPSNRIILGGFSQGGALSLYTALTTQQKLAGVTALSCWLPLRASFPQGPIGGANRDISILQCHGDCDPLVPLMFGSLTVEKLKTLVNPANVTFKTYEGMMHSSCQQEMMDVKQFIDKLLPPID
PAD4 inh: human PAD4 inhibitors, primary screen, biochemical, fluorescence polarization, 1536-well format | Protein-arginine deiminase type-4 (Homo sapiens), Q9UM07 | recombinant PAD4, RCA probe fluorescence polarization | inhibition, % at 6.36 µM | 330,000 tested, 0.41% active;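 active = percent inhibition above a cutoff equal to the mean of all tested compounds plus 3 SD, cut at about 15% in these data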;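 also: 0% = PAD4 with RCA probe and DMSO and 100% = probe without PAD4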
PME-1 inh: PME-1 inhibitors via competitive probe labeling, primary screen, biochemical, fluorescence polarization, FP-Rh probe, HTS. Protein phosphatase methylesterase 1 (Homo sapiens), Q9Y570. recombinant PME-1. inhibition, % at 5.9 µM. 320,000 tested, 0.53% active. AID 2130, 2009;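 active = inhibition above the campaign mean of all compounds plus 3 SD, cut at about 26% in these data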;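 also: competitive labeling of PME-1 active site by serine hydrolase directed probe; 0% = PME-1 with DMSO and 100% = wells lacking PME-1 enzyme; inhibitors block probe labeling so polarization falls and inhibition rises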
GSTO1 counter: inhibitors of recombinant GSTO1, primary screen, counter-screen for RBBP9 inhibitor project, biochemical, fluorescence polarization; 300,000 tested, 1.1% active; activity-based probe fluorescence polarization; Glutathione S-transferase omega-1 (Homo sapiens), P78417; AID 1974, 2009; inhibition, % at 5.96 µM;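 active = inhibition above the campaign mean inhibition plus 3 SD, cut at about 35% in these data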;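 also: 0% = GSTO1-1 with DMSO and 100% = wells lacking GSTO1-1 enzyme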
Target sequence (P78417 whole entry, looked up): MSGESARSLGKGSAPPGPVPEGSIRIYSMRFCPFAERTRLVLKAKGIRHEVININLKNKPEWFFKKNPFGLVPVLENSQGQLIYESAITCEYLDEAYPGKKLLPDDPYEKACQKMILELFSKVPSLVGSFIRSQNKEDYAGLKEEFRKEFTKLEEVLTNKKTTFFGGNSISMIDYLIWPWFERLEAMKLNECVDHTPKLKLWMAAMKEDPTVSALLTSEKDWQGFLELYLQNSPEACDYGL
Fam108B inh: mouse Fam108B serine hydrolase inhibitors, primary screen, counter-screen for RBBP9 inhibitor project, biochemical, fluorescence polarization | recombinant Fam108B, FP-Rh probe fluorescence polarization | 300,000 tested, 0.33% active | inhibition, % at 9.51 µM;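 active = inhibition above the screen mean inhibition plus 3 SD, computed separately per campaign, cut at about 18% in these data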;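 also: inhibitors lower polarization as less probe binds the enzyme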
LYPLA2 counter: LYPLA2 inhibitors, primary screen, counter-screen for PME1 inhibitor project, biochemical, fluorescence polarization, FP-Rh probe ABPP. inhibition, % at 5.9 µM. AID 2177, 2009. recombinant LYPLA2. Acyl-protein thioesterase 2 (Homo sapiens), O95372. 320,000 tested, 0.38% active;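 active = inhibition above the screen-wide mean plus 3 SD, limit set per campaign, cut at about 26% in these data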;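 also: 0% = LYPLA2 with DMSO and 100% = wells lacking LYPLA2 enzyme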
An asterisk follows results filed as active; · = not tested or not shown. In the library only some 1.8% were active in any assay of this set; here they are far more common.

SMILES | LYPLA1 counter | PAD4 inh | PME-1 inh | GSTO1 counter | Fam108B inh | LYPLA2 counter
COc1ccc(NS(=O)(=O)c2ccc(O)c(NC(=O)c3cc4c(C)nn(-c5ccc(F)cc5)c4s3)c2)cc1 | -21 | -38 | -50 | -16 | -23 | -37
COC(=O)CNC(=O)C1Nc2ccccc2C2C=CCC12 (centres undefined) | -3 | -14 | 7 | 43* | 7 | -1
Cn1c(=O)c2c(ncn2CC(=O)N2CCN(S(=O)(=O)c3ccc(F)cc3)CC2)n(C)c1=O | 4 | -3 | 13 | · | · | 1
CCCCN(CCCC)CCNC(=O)c1cn(C)c2ccc(S(=O)(=O)N(C)C3CCCCC3)cc2c1=O | 1 | 0 | 66* | 5 | -4 | 0
Cc1ccccc1Nc1cc(C(=O)NCC2CCCO2)c2ccccc2n1 (centres undefined) | -2 | 3 | -4 | -5 | 5 | -6
Cc1ccccc1NNC(=O)C(=O)NNc1ccccc1C | -1 | 3 | -1 | 6 | 9 | 1
O=C(CCl)N1c2ccccc2OCC1c1ccccc1 (centres undefined) | 2 | 2 | -1 | 64* | 2 | 3
Cc1cc(C(=O)O)ccc1N/C=C1\CCCC(C)C1=O (centres undefined) | 2 | -5 | -6 | 6 | -6 | 1
Cc1cccc2sc(NNC(=O)c3cc(=O)c4ccccc4o3)nc12 | -2 | 4 | 47* | 17 | 4 | 0
CC1Cc2ccccc2N1C(=O)CN(C)CC(=O)Nc1ccc(OC(F)(F)F)cc1 (centres undefined) | 0 | 1 | 6 | · | · | 8
CCNC(=O)NC(=O)COC(=O)c1cccc(S(=O)(=O)N2CC3(C)CC2CC(C)(C)C3)c1 (centres undefined) | 1 | -2 | -8 | -7 | -5 | -7
CCCCN(CC)CCCNC(=O)c1cn(C)c2ccc(S(=O)(=O)N(C)C3CCCCC3)cc2c1=O | 1 | -4 | 40* | -6 | 4 | 7
NNC(=O)c1oc2nc(-c3ccco3)cc(-c3ccco3)c2c1N | -5 | 4 | 6 | 52* | 13 | -1
COc1ccc2c(c1)[nH]c1c(N3CCN(Cc4ccc5c(c4)OCO5)CC3)ncnc12 | -6 | 0 | 26* | -10 | 10 | 2
CCc1nnc(NC(=O)c2sc3nc4c(cc3c2N)CCCCC4)s1 | -2 | 1 | 28* | -14 | 2 | 3
Cc1ccc2c(c1)sc[n+]2Cc1ccccc1 | 0 | 22* | 3 | 1 | 3 | -2
CC(C(=O)Nc1ccc([N+](=O)[O-])cc1)N1CCN(C/C=C/c2ccccc2)CC1 (centres undefined) | -1 | -1 | -5 | 3 | -1 | 31*
Cc1noc(C)c1NC(=O)Nc1ccc2c(c1)C(=O)N([C@H](C)CO)C[C@H](C)[C@@H](CN(C)C(=O)NC(C)C)O2 | · | 0 | · | · | · | ·
Oc1ccc2c(c1)C1CCCC1(N1CCOCC1)O2 (centres undefined) | 0 | 3 | -1 | 42* | 2 | 6
CC(C)CN=C(NS(=O)(=O)c1ccccc1)C(Cl)(Cl)Cl | 0 | -1 | 1 | 78* | -1 | -4
O=C(Cc1cnn(-c2ccccc2)c1)c1ccc(O)c(O)c1O | -13 | -7 | -12 | 50* | 3 | -12
COc1ccccc1CN1CC(C(=O)NCCc2ccccc2Cl)CCC1=O (centres undefined) | 0 | -2 | 14 | 2 | -4 | 3
N#Cc1ccc(N2CCN(C(=O)c3cccs3)CC2)c(F)c1 | 0 | -8 | -2 | 2 | 5 | 3
CCOC(=O)c1cn[nH]c1NC(=S)Nc1ccc(Cl)cc1 | 1 | 2 | -14 | -6 | -3 | -6
O=C(c1ccccc1Cl)N1CCN(c2ncccn2)CC1 | 1 | 4 | 0 | 11 | 4 | 3
SMILES | LYPLA1 counter | PAD4 inh | PME-1 inh | GSTO1 counter | Fam108B inh | LYPLA2 counter
CCn1c2ccccc2c2nnc(SCC(=O)Nc3ncccn3)nc21 | -1 | -6 | -4 | -4 | 0 | 4
O=C(COC(=O)CNC(=O)c1ccccc1)NCCc1ccccc1 | -6 | -4 | -3 | 1 | -3 | -7
Nc1c2nc(-c3ccccc3)[nH]c(=O)c2nc(=O)n1-c1ccccc1 | -5 | 5 | 11 | 0 | -7 | -3
CC#CCN1c2ccccc2[C@]23C[C@@H](C(=O)OC)N(C(=O)c4cc(C)oc4C)C2=NC(C(=O)OC)=C(C(=O)OC)[C@H]13 | 1 | -1 | 28* | 2 | 0 | 3
C=C(C)C(COc1c2occc2cc2ccc(=O)oc12)OC(C)(C)C(O)COc1c2occc2cc2ccc(=O)oc12 (centres undefined) | · | 0 | · | · | · | ·
CCOC(=O)C1=C(C)N(C[C@@H]2CC[C@@H](Cc3ccc(-c4ccccc4)cc3)O2)C(=O)NC1c1ccc(Cl)cc1 (some centres undefined) | · | -5 | · | · | · | ·
COc1ccc(N(C(=O)c2cnccn2)C(C(=O)NC2CCCCC2)c2cc(OC)c(OC)c(OC)c2)cc1 (centres undefined) | 3 | 4 | 3 | 3 | 2 | 13
O=C(O)c1ccc2c(c1)C(=O)/C(=C/c1ccccc1)C2=O | 2 | 3 | -4 | 56* | 15 | 4
COC(=O)C1=C(C)NC(=S)NC1c1ccc(OCC(=O)N2CCCCC2)c(OC)c1 (centres undefined) | 1 | -4 | 1 | 2 | -2 | 0
COc1ccc(Cc2nnc(SCC(=O)c3ccc(OC)cc3)o2)cc1 | -3 | -1 | 3 | 37* | -4 | 0
Cc1ccc(OCCC(=O)OCC(=O)Nc2cc(C)nn2-c2ccccc2)cc1 | -2 | -2 | 5 | 3 | 4 | 2
O=C1c2ccccc2C(=O)N1c1cccc(-c2csc(Nc3ccc4c(c3)OCO4)n2)c1 | -19 | -1 | 20 | 62* | 21* | -6
C=CCc1cccc(/C=N/NC(=O)CNc2cccc3ccccc23)c1O | -6 | 4 | 39* | -2 | 17 | 13
Nc1ccc(Br)c2c1C(=O)c1ccccc1C2=O | 4 | 4 | 26* | 10 | 1 | 3
NC(=O)N/N=C/c1cccc(OCc2ccc(F)cc2)c1 | 2 | 3 | 2 | 2 | 2 | 8
C/C(=N\Nc1nc2ccccc2s1)c1cccs1 | 1 | 4 | 32* | -5 | -1 | 8
Oc1c(Cl)cc(Cl)cc1C=Nc1ccc(N2CCOCC2)cc1 | 0 | -5 | -6 | 18 | 2 | -2
O=C(CNc1cccc(S(=O)(=O)N2CCCC2)c1)Nc1ccc(F)cc1F | -4 | -3 | 5 | 2 | 0 | -3
CCOc1ccc(NS(=O)(=O)c2ccc3[nH]cc(C(=O)NCC4CCCO4)c(=O)c3c2)cc1 (centres undefined) | -7 | 2 | -2 | 19 | -4 | -8
CC(=O)Nc1cccc(C(=O)N/N=C/c2ccc(F)cc2)c1 | 0 | -1 | 2 | 0 | 2 | -2
C[C@]12CC[C@@H]3c4cc(O)c(O)cc4CC[C@H]3[C@@H]1CC[C@@H]2O | -3 | -1 | -4 | 42* | -1 | -6
